# Source: paper PMC11062922 (Nature Chemical Biology, 2023)
# Read-outs that look alike come from different tables or passages of the source.
# What was measured:
# Design in all cases: species or system human, MV4-11 + K-562 + COLO205 + SK-N-BE2 + OVCAR-8
# DYRK1A = details: read-out: apparent Kd, n = 1
# FLT3 = details: read-out: apparent Kd, compound concentrations: 100 nM and 1000 nM (sheet 'Samples'), n = 1
# GSK3A = details: read-out: apparent Kd, n = 1
# GSK3B = details: read-out: apparent Kd, n = 1
# AKT2 = details: read-out: apparent Kd; compound concentrations:100 nM and 1000 nM (sheet 'Samples'); n = 1
# ACAD11 = details: read-out: apparent Kd, n = 1
# ACVR1B = details: read-out: apparent Kd, compound concentrations: 100 nM and 1000 nM (sheet 'Samples'), n = 1
# ACVR1 = details: read-out: apparent Kd, compound concentrations: 100 nM and 1000 nM (sheet 'Samples'), n = 1
# ZAK = details: read-out: apparent Kd, compound concentrations: 100 nM and 1000 nM (sheet 'Samples'), n = 1
# SIK2 = details: read-out: apparent Kd, compound concentrations: 100 nM and 1000 nM (sheet 'Samples'), n = 1
# AURKB = details: read-out: apparent Kd, n = 1
# BTK = details: read-out: apparent Kd, compound concentrations: 100 nM and 1000 nM (sheet 'Samples'), n = 1
# CSK = details: read-out: apparent Kd, compound concentrations: 100 nM and 1000 nM (sheet 'Samples'), n = 1
# EPHA1 = details: read-out: apparent Kd, compound concentrations: 100 nM and 1000 nM (sheet 'Samples'), n = 1
# FRK = details: read-out: apparent Kd, compound concentrations: 100 nM and 1000 nM (sheet 'Samples'), n = 1
# LYN = details: read-out: apparent Kd, compound concentrations: 100 nM and 1000 nM (sheet 'Samples'), n = 1
# SRC = details: read-out: apparent Kd, compound concentrations: 100 nM and 1000 nM (sheet 'Samples'), n = 1
# TNK2 = details: read-out: apparent Kd, compound concentrations: 100 nM and 1000 nM (sheet 'Samples'), n = 1
# DDR1 = details: read-out: apparent Kd; compound concentrations:100 nM and 1000 nM (sheet 'Samples'); n = 1
# EGFR = details: read-out: apparent Kd, compound concentrations: 100 nM and 1000 nM (sheet 'Samples'), n = 1
# [1] = compound concentrations:100 nM and 1000 nM (sheet 'Samples')
compound,measurement,setting,value
O=C1N=C(NCCc2ccccc2F)S/C1=C\c1ccc2ncccc2c1 [RO4498483-000],potency estimated from few doses,"DYRK1A; compound concentrations: 100 nM and 1000 nM (sheet 'Samples'), CATDS: 8.8096211342070505E-2",883 nM
same,potency estimated from few doses,FLT3; CATDS: 7.3322298638159894E-2,1520 nM
O=C1N=C(NCCc2cccc(Cl)c2)S/C1=C\c1ccc2ncccc2c1 [RO4509201-000],potency estimated from few doses,"DYRK1A; compound concentrations: 100 nM and 1000 nM (sheet 'Samples'), CATDS: 6.6454923664205107E-2",945 nM
same,potency estimated from few doses,FLT3; CATDS: 6.3899678732730503E-2,1060 nM
Cn1cc(C2=C(c3cn(CCCO)c4ccccc34)C(=O)NC2=O)c2ccccc21 [RO0317377-000],potency estimated from few doses,"GSK3A; compound concentrations: 100 nM and 1000 nM (sheet 'Samples'), CATDS: 0.248455440441466",311 nM
same,potency estimated from few doses,"GSK3B; compound concentrations: 100 nM and 1000 nM (sheet 'Samples'), CATDS: 0.25409844627903599",301 nM
CNC1=NC(=O)/C(=C/c2ccc3ncccc3c2)S1 [RO4595949-000],potency estimated from few doses,"DYRK1A; compound concentrations: 100 nM and 1000 nM (sheet 'Samples'), CATDS: 0.10780330705145599",209 nM
O=C1N=C(NCCc2ccccn2)S/C1=C\c1ccc2ncccc2c1 [RO4508346-000],potency estimated from few doses,"DYRK1A; compound concentrations: 100 nM and 1000 nM (sheet 'Samples'), CATDS: 0.223400824962835",127 nM
Cc1cccc(-c2cc(-c3c[nH]nc3-c3ccccn3)ccn2)c1 [GW679395X],potency estimated from few doses,AKT2,2340 nM
COc1cccc(-n2ncc3c(N/N=C/c4ccc(C(=O)NCCN(C)C)cc4)ncnc32)c1.Cl [GW784307A],potency estimated from few doses,"ACAD11; compound concentrations: 100 nM and 1000 nM (sheet 'Samples'), CATDS: 2.6823851715364801E-2",1620 nM
same,potency estimated from few doses,ACVR1B; CATDS: 4.53928679778344E-2,315 nM
same,potency estimated from few doses,ACVR1; CATDS: 0.29663347499665699,12.6 nM
same,potency estimated from few doses,"GSK3A; compound concentrations: 100 nM and 1000 nM (sheet 'Samples'), CATDS: 8.2277419546057398E-2",89 nM
same,potency estimated from few doses,"GSK3B; compound concentrations: 100 nM and 1000 nM (sheet 'Samples'), CATDS: 7.3478066296280203E-2",110 nM
same,potency estimated from few doses,ZAK; CATDS: 3.20798372195591E-2,834 nM
O=C1N=C(NCCc2cccc(F)c2)S/C1=C\c1ccc2ncccc2c1 [RO4508344-000],potency estimated from few doses,"DYRK1A; compound concentrations: 100 nM and 1000 nM (sheet 'Samples'), CATDS: 0.105735187935075",750 nM
same,potency estimated from few doses,FLT3; CATDS: 0.14042863340460501,431 nM
O=C1N=C(NCC(CO)c2ccccc2)S/C1=C\c1ccc2ncccc2c1 (stereo not shown) [RO4582641-000],potency estimated from few doses,"DYRK1A; compound concentrations: 100 nM and 1000 nM (sheet 'Samples'), CATDS: 9.2693691803080097E-2",353 nM
CCc1nc(-c2cccc(N(C)S(=O)(=O)c3ccccc3)c2)c(-c2ccnc(Nc3ccc(N4CCN(C(C)=O)CC4)nc3)n2)s1 [GSK1645895A],potency estimated from few doses,ZAK; CATDS: 0.12983068767625999,2300 nM
Cc1cccc(Nc2nc(NCCN)ncc2C(N)=O)c1 [GSK1292139B],potency estimated from few doses,SIK2; CATDS: 8.4015516979832894E-2,925 nM
Cl.O=C1N=C(NCc2ccccn2)S/C1=C\c1ccc2ncccc2c1 [RO4874953-001],potency estimated from few doses,"DYRK1A; compound concentrations: 100 nM and 1000 nM (sheet 'Samples'), CATDS: 0.10050944146971801",893 nM
same,potency estimated from few doses,"GSK3A; compound concentrations: 100 nM and 1000 nM (sheet 'Samples'), CATDS: 8.1690756727002906E-2",1370 nM
O=C1N=C(NCc2ccccc2)S/C1=C\c1ccc2ncccc2c1 [RO4442080-000],potency estimated from few doses,"DYRK1A; compound concentrations: 100 nM and 1000 nM (sheet 'Samples'), CATDS: 9.0282965342826302E-2",1320 nM
O=C1N=C(NCc2cccs2)SC1Cc1ccc2ncccc2c1 (stereo not shown) [RO4629078-000],potency estimated from few doses,"ACAD11; compound concentrations: 100 nM and 1000 nM (sheet 'Samples'), CATDS: 8.0770900756938508E-3",1250 nM
same,potency estimated from few doses,ACVR1; CATDS: 8.2545547739811299E-3,1160 nM
same,potency estimated from few doses,"AURKB; compound concentrations: 100 nM and 1000 nM (sheet 'Samples'), CATDS: 8.1625100314479202E-3",1200 nM
same,potency estimated from few doses,BTK; CATDS: 1.32457116906247E-2,360 nM
same,potency estimated from few doses,CSK; CATDS: 1.22881462523177E-2,419 nM
same,potency estimated from few doses,EPHA1; CATDS: 1.25959830755684E-2,398 nM
same,potency estimated from few doses,FLT3; CATDS: 7.9273479759833908E-3,1330 nM
same,potency estimated from few doses,FRK; CATDS: 9.6278136963786204E-3,738 nM
same,potency estimated from few doses,"GSK3A; compound concentrations: 100 nM and 1000 nM (sheet 'Samples'), CATDS: 2.0180819092640301E-2",174 nM
same,potency estimated from few doses,"GSK3B; compound concentrations: 100 nM and 1000 nM (sheet 'Samples'), CATDS: 1.6634751009670601E-2",238 nM
same,potency estimated from few doses,LYN; CATDS: 9.9981449743306808E-3,670 nM
same,potency estimated from few doses,SIK2; CATDS: 1.2411552216362301E-2,411 nM
same,potency estimated from few doses,SRC; CATDS: 1.3307336951607501E-2,357 nM
same,potency estimated from few doses,TNK2; CATDS: 1.95530569334194E-2,183 nM
COc1cc(Nc2ccnc3cc(-c4ccncc4)ccc23)cc(OC)c1OC.Cl [GW494610A],potency estimated from few doses,ACVR1B; CATDS: 6.2055393770244598E-2,76.5 nM
same,potency estimated from few doses,ACVR1; CATDS: 8.6839126385756693E-2,38.3 nM
same,potency estimated from few doses,"AURKB; compound concentrations: 100 nM and 1000 nM (sheet 'Samples'), CATDS: 5.7571781244095399E-2",90.3 nM
same,potency estimated from few doses,CSK; CATDS: 2.2928225838280001E-2,1390 nM
same,potency estimated from few doses,EPHA1; CATDS: 0.10844818822907799,25.4 nM
same,potency estimated from few doses,SIK2; CATDS: 2.3854628716910201E-2,1170 nM
CCn1cc(-c2ccnc3[nH]c(-c4cccc(CN(C)C)c4)cc23)c(-c2ccc(NC(=O)N(C)C)cc2)n1 [GSK1070916],potency estimated from few doses,AURKB; [1],594 nM
same,potency estimated from few doses,DDR1,869 nM
c1ccc(Oc2ccc(Nc3ccnc4cc(-c5ccc(CN6CCCCC6)o5)ccc34)cc2)nc1 [GW567143X],potency estimated from few doses,"AURKB; compound concentrations: 100 nM and 1000 nM (sheet 'Samples'), CATDS: 3.8957530355760599E-2",1180 nM
same,potency estimated from few doses,EPHA1; CATDS: 6.2167566437911E-2,315 nM
same,potency estimated from few doses,FLT3; CATDS: 0.15169843184363399,60.9 nM
same,potency estimated from few doses,FRK; CATDS: 3.9738345055864897E-2,1100 nM
same,potency estimated from few doses,LYN; CATDS: 4.1336056970238899E-2,956 nM
same,potency estimated from few doses,SRC; CATDS: 5.3011588623511699E-2,464 nM
same,potency estimated from few doses,TNK2; CATDS: 3.98580587888741E-2,1080 nM
same,potency estimated from few doses,ZAK; CATDS: 3.3669776805855603E-2,2210 nM
CN1CCN(Cc2cccc(-c3ccc4c(Nc5ccc(Oc6ccccc6)cc5)ccnc4c3)c2)CC1 [GW578342X],potency estimated from few doses,SRC; CATDS: 9.2821429290207799E-2,825 nM
CN1CCN(Cc2ccc(-c3ccc4c(Nc5ccc(Oc6ccccn6)cc5)ccnc4c3)o2)CC1 [GW567140X],potency estimated from few doses,EGFR; CATDS: 3.6910458353503803E-2,1180 nM
same,potency estimated from few doses,EPHA1; CATDS: 4.2699834629257603E-2,760 nM
same,potency estimated from few doses,FLT3; CATDS: 5.7646545219248203E-2,368 nM
same,potency estimated from few doses,FRK; CATDS: 3.6217931786021701E-2,1260 nM
same,potency estimated from few doses,LYN; CATDS: 3.5611600643533602E-2,1330 nM
same,potency estimated from few doses,SRC; CATDS: 4.7577990075445997E-2,573 nM
same,potency estimated from few doses,TNK2; CATDS: 4.3541420759690502E-2,720 nM
O=S(=O)(c1ccc(-c2ccnc3[nH]ccc23)cc1)N1CCCC1 [GSK846226A],potency estimated from few doses,ACAD11; [1],693 nM
Cn1cc(-c2cnc(N)c3c(-c4ccc5c(c4)CCN5C(=O)Cc4ccccc4)csc23)cn1 [GSK2593074A],potency estimated from few doses,AURKB; [1],692 nM
CS(=O)(=O)c1ccc(-c2cnc(N)c(C(=O)Nc3ccccc3)n2)cc1 [VE-821],potency estimated from few doses,"ACAD11; compound concentrations: 100 nM and 1000 nM (sheet 'Samples'), CATDS: 0.28747433490732499",334 nM
same,potency estimated from few doses,ACVR1; CATDS: 0.23402364017956601,475 nM
CC(=O)c1c(-c2ccncc2)[nH]c(-c2ccncc2)c1C [GW493036X],potency estimated from few doses,DYRK1A; [1],53.7 nM
same,potency estimated from few doses,GSK3A; [1],400 nM
same,potency estimated from few doses,GSK3B; [1],535 nM
COc1cc2nccc(Nc3ccc(Oc4ccccc4)cc3)c2cc1OC.Cl [GI261656A],potency estimated from few doses,BTK; CATDS: 4.2074902264998597E-2,1400 nM
same,potency estimated from few doses,EGFR; CATDS: 3.8994788715485701E-2,2360 nM
same,potency estimated from few doses,FRK; CATDS: 5.3958789023196299E-2,470 nM
same,potency estimated from few doses,LYN; CATDS: 7.8976671860543801E-2,160 nM
same,potency estimated from few doses,SRC; CATDS: 5.79534996745752E-2,372 nM
